Key:
[1] = system: Vero E6 infected with SARS-CoV-2; experiment: morphology score (similarity to uninfected cells); higher = more like uninfected cells; conditions: 24 h
[2] = system: Vero E6 infected with SARS-CoV-2; experiment: SARS-CoV-2 infection rate relative to infected DMSO; higher = more infection, active = 60 or less; conditions: 24 h

Row | Structure (SMILES) | morphology score [1] | SARS-CoV-2 infection rate [2]
1 | Cc1cccc(-c2nn3c(c2-c2ccnc4ccc(C(N)=O)cc24)CCC3)n1 (10 µM) | 0.128 | 100% (inactive)
2 | O=C(O)c1cc(-c2ccccc2)nc2ccccc12 [cinchophen] (10 µM) | 0.0922 | 104% (inactive)
3 | Nc1ncnc2c1nc(Br)n2[C@@H]1O[C@@H]2COP(=O)(O)O[C@H]2[C@H]1O [8-bromo-cAMP] (10 µM) | 0.422 | 102% (inactive)
4 | c1cc(-c2cnn3cc(-c4ccc(OCCN5CCCCC5)cc4)cnc23)ccn1 [dorsomorphin] (0.833333 µM) | 0.321 | 96.5% (inactive)
5 | O[C@H]1CC[C@H](Nc2ncc3nc(Nc4c(F)cc(F)cc4F)n([C@H]4CCOC4)c3n2)CC1 (0.833333 µM) | 0.103 | 101% (inactive)
6 | Cc1cc(C(=O)Nc2cc(Oc3ccc4nc(NC(=O)C5CC5)cn4n3)ccc2C)n(C)n1 (10 µM) | 0.227 | 102% (inactive)
7 | N#Cc1cccc(-c2nc(-c3cccnc3)no2)c1 (10 µM) | 0.143 | 98.5% (inactive)
8 | Cc1ncc(CN2CC=C(c3ccccc3)CC2)c(N)n1 (10 µM) | 0.0617 | 108% (inactive)
9 | CC(C)[C@@H](CS(=O)(=O)C(C)C)N1C(=O)[C@@](C)(CC(=O)O)C[C@H](c2cccc(Cl)c2)[C@H]1c1ccc(Cl)cc1 (10 µM) | -0.12 | 114% (inactive)
10 | C[C@]12C/C(=C/O)C(=O)C[C@@H]1CC[C@@H]1[C@@H]2CC[C@@]2(C)[C@H]1CC[C@]2(C)O [Oxymetholone] (10 µM) | -0.162 | 120% (inactive)
11 | COC(=O)N[C@H](C(=O)N1CCC[C@H]1c1nc(-c2ccc3c(c2)O[C@@H](c2ccccc2)n2c-3cc3cc(-c4c[nH]c([C@@H]5CCCN5C(=O)[C@@H](NC(=O)OC)C(C)C)n4)ccc32)c[nH]1)C(C)C [elbasvir] (10 µM) | -0.17 | 120% (inactive)
12 | CC(C)n1nnc2cc(C(=O)O)ccc21 (10 µM) | 0.0496 | 102% (inactive)
13 | CCCOc1ccc2[nH]cc(C3=CCNCC3)c2n1 (10 µM) | 0.24 | 96% (inactive)
14 | Nc1ccn([C@H]2CC[C@@H](CO)O2)c(=O)n1 [zalcitabine] (10 µM) | 0.0931 | 104% (inactive)
15 | CCCCCCCCCCCCCCCC(=O)OC(CC(=O)[O-])C[N+](C)(C)C (stereo not drawn) [palmitoylcarnitine] (0.833333 µM) | -0.0181 | 106% (inactive)
16 | N#Cc1ccc(Cn2cncc2CN2CCN(c3cccc(Cl)c3)C(=O)C2)cc1 (10 µM) | 0.276 | 95% (inactive)
17 | c1cc2c3c(c1)c1c(n3CCNC2)CCCC1 (10 µM) | -0.0322 | 104% (inactive)
18 | C[C@]1(COc2ccc(N3CCC(Oc4ccc(OC(F)(F)F)cc4)CC3)cc2)Cn2cc([N+](=O)[O-])nc2O1 [delamanid] (10 µM) | -0.0971 | 110% (inactive)
19 | O=Nc1ccc(O)c2ncccc12 (10 µM) | -0.131 | 108% (inactive)
20 | N.N.O=C([O-])C[O-].[Pt+2] [nedaplatin] (10 µM) | 0.0896 | 102% (inactive)
21 | N#C[C@H](O[C@@H]1O[C@H](CO[C@@H]2O[C@H](CO)[C@@H](O)[C@H](O)[C@H]2O)[C@@H](O)[C@H](O)[C@H]1O)c1ccccc1 [amygdalin] (10 µM) | 0.155 | 106% (inactive)
22 | C[C@H](N/C(=N/C#N)Nc1cccc2ncccc12)c1ccccc1 (10 µM) | 0.0952 | 98.5% (inactive)
23 | O=C(Nc1cccc(C(F)(F)F)c1)Nc1cc(S(=O)(=O)NC2CC2)ccc1-c1ccsc1 (10 µM) | 0.196 | 102% (inactive)
24 | c1ccc(N2CCN(CCCOc3ccc4c(c3)OCO4)CC2)cc1 (10 µM) | 0.0822 | 101% (inactive)
25 | COc1ccc(CN(CCN(C)C)c2ccccn2)cc1 [mepyramine] (10 µM) | 0.0933 | 106% (inactive)
26 | Cc1nnc2n1-c1sc(CCC(=O)N3CCOCC3)cc1C(c1ccccc1Cl)=NC2 [apafant] (10 µM) | -0.0825 | 112% (inactive)
27 | OC[C@@H](O)[C@@H](O)[C@@H](O)CO [ribitol] (10 µM) | 0.073 | 105% (inactive)
28 | c1cc(CN2CCCCC2)cc(OCCCNc2nc3ccccc3s2)c1 [zolantidine] (10 µM) | 0.67 | 44% (active)
29 | CC1CCC(NC(=O)N(CCCl)N=O)CC1 (stereo not drawn) [semustine] (10 µM) | -0.0906 | 116% (inactive)
